Activity calls are given as the source filed them.

The test system of test [1] is Plasmodium falciparum Sir2 (PF13_0152, Sir2A). The test is described as follows: Plasmodium falciparum Sir2A binding compounds – biochemical, small-molecule microarray, 635 nm fluorescence, primary screen (AID 1098).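 Also: score merges spot fluorescence intensity with its signal-to-noise ratio.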 The conditions noted are these: fluorescence 635 nm, higher = more signal.
A short description of test [2]: probe aDKK1 binding to arrayed compounds – biochemical, biotinylated probe, 635/667 nm fluorescence, primary screen (AID 1099).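 Also: score merges 667nm spot fluorescence with signal to noise across triplicate slides.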 To be noted: small-molecule microarray, higher = more signal.
Test [3] in a line: probe aCHRDL2 binding to arrayed compounds – biochemical, biotinylated probe, 635/667 nm fluorescence, primary screen (AID 1100). To be noted: small-molecule microarray, higher = more signal.
Test [4] in a line: change in splice reporter luminescence, either direction, cell-based, HEK293, spliceosome inhibition project, primary screen (AID 1101).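 Also: HEK293 cells carrying a splicing-competent luciferase reporter gene; test concentration not given here.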 To be noted: HEK293 splicing luciferase reporter, 24 h, higher = more signal, called active from +8 up or from −8 down.
Test [5] addresses Fibroblast growth factor 10 (Homo sapiens) (UniProt O15520). The test is described as follows: compounds binding fibroblast growth factor 10 – biochemical, small-molecule microarray, 635 nm fluorescence, primary screen (AID 1102). The conditions noted are these: FGF10 binding, fluorescence 635 nm, higher = more signal.
Test [6] concerns glycogen synthase kinase-3 (GSK3A per assay name; protocol says GSK3B). Briefly: compounds binding glycogen synthase kinase-3 – biochemical, small-molecule microarray, 635 nm fluorescence, GSK3A, primary screen (AID 1103). Also: the record names both GSK3A and GSK3B. The conditions noted are these: fluorescence 635 nm, higher = more signal.
Test [7] concerns the target Epidermal growth factor receptor (Homo sapiens) (UniProt P00533). The test is described as follows: compounds binding epidermal growth factor receptor – biochemical, small-molecule microarray, 635 nm fluorescence, primary screen (AID 1104).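 Also: score merges 667 nm emission intensity with spot signal to noise over triplicate slides.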 The conditions noted are these: EGFR binding, higher = more signal.
In test [8] the target is Follistatin-related protein 3 (Homo sapiens) (UniProt O95633). The test is described as follows: compounds binding follistatin-related protein 3 – biochemical, small-molecule microarray, 635 nm fluorescence, primary screen (AID 1105).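 Also: score merges emission near 667 nm and signal to noise per printed spot across three slides.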 The conditions noted are these: FSTL3 binding, higher = more signal.
Test [9] concerns the target Dickkopf-related protein 1 (Homo sapiens) (UniProt O94907). The test is described as follows: small molecules binding DKK1 protein – biochemical, small-molecule microarray, 635 nm fluorescence scan, primary screen (AID 1106).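 Also: score merges emission near 667 nm with signal to noise over three replicate slides.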 To be noted: higher = more signal.
The test system of test [10] is Inhibin beta A chain (activin A). The test is described as follows: small molecules binding activin A – biochemical, small-molecule microarray, 635 nm fluorescence scan, primary screen (AID 1107).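 Also: mouse activin A protein probed at 4.33 µg/mL on printed slides; score merges bound-protein fluorescence near 667 nm with spot signal-to-noise.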 To be noted: INHBA, higher = more signal.
The test system of test [11] is Human papillomavirus type 1a protein E7 (residues 44-93). Briefly: small molecules binding HPV E7 44-93 – biochemical, small-molecule microarray, residues 44-93, 635 nm fluorescence, primary screen (AID 1108).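 Also: E7 fragment applied at 1 µg/mL in TBST for 1 h at 4 C; score combines spot fluorescence with its signal to noise ratio.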 The conditions noted are these: fluorescence 635 nm, higher = more signal.
A short description of test [12]: hepatitis C replication reporter changes, two-sided – Huh7 cells, luciferase reporter, HCV replication inhibitor project, primary screen (AID 1109).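 Also: huh7 hepatoma cells harbouring a luciferase neomycin HCV replicon reporter; luciferase luminescence as measure of HCV replicon replication; test concentration not given here.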 To be noted: Huh7 HCV replicon luciferase reporter, 48 h; higher = more signal.
Test [13] deals with Left-right determination factor 2 (Homo sapiens) (UniProt O00292). The test is described as follows: small molecules binding LEFTY2 protein – biochemical, small-molecule microarray, 635 nm fluorescence scan, primary screen (AID 1110). To be noted: higher = more signal.
In test [14] the target is Calmodulin-1 (Homo sapiens) (UniProt P0DP23). Briefly: small molecules binding calmodulin-1 with EGTA – biochemical, small-molecule microarray, Cy5-labelled CALM1, profiling panel (AID 1111).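 Also: labelled calmodulin applied in Tris saline Tween buffer holding calcium plus EGTA and DTT.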 The conditions noted are these: Cy5-CALM1 binding fluorescence, higher = more signal.
The target is the same in test [15]. The test is described as follows: small molecules binding Ca-loaded calmodulin-1 – biochemical, small-molecule microarray, Cy5-labelled CALM1, plus calcium, artefact control for SMM control-protein annotation, profiling panel (AID 1112).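 Also: score merges spot fluorescence with signal to noise from triplicate slides.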 To be noted: Cy5-CALM1 binding fluorescence, higher = more signal.
Test [16] is described as follows: probe aWnt5a binding to arrayed compounds – biochemical, biotinylated probe, 635/667 nm fluorescence, primary screen (AID 1113).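 Also: score merges 667 nm fluorescence intensity with signal-to-noise per printed feature.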 The conditions noted are these: small-molecule microarray, higher = more signal.
Test [17] in a line: probe aShh binding to arrayed compounds – biochemical, biotinylated probe, 635/667 nm fluorescence, primary screen (AID 1114).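 Also: probe is biotin-labelled aShh protein from a stem cell growth factor screen; measures binding of labelled protein to compounds printed on the slide; score merges feature fluorescence at 667 nm with signal-to-noise.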 The conditions noted are these: small-molecule microarray, higher = more signal.
Test [18] is described as follows: probe aNog binding to arrayed compounds – biochemical, biotinylated probe, 635/667 nm fluorescence, primary screen (AID 1115).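 Also: probe is biotinylated aNog protein used at 0.15 µg/mL for 1 h at 4 C; z-score combines 667 nm fluorescence of each spot with its signal to noise.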 The conditions noted are these: small-molecule microarray, higher = more signal.
For test [19], the target named is Torsin-1A-interacting protein 1 (Homo sapiens) (UniProt Q5JTV8). Briefly: compound microarray binding of lysate hLAP1 – cell lysate, small-molecule microarray, COS7 lysate, 635/667 nm fluorescence, primary screen (AID 1116). The conditions noted are these: 635 nm fluorescence, higher = more signal.
Test [20] deals with Alpha-bungarotoxin (Bungarus multicinctus) (UniProt P60615). The test is described as follows: compounds binding labelled alpha-BTX control protein – biochemical, small-molecule microarray, Alexa647 label, 635/667 nm fluorescence, artefact control for SMM control protein annotation, profiling panel (AID 1117). The conditions noted are these: alpha-BTX-A647 binding fluorescence, higher = more signal.
Sequence of Alpha-bungarotoxin (Bungarus multicinctus) (P60615 whole entry, looked up): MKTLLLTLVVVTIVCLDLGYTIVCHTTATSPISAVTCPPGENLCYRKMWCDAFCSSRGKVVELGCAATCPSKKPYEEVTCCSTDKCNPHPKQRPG

Sequence of Epidermal growth factor receptor (Homo sapiens) (P00533 whole entry, looked up): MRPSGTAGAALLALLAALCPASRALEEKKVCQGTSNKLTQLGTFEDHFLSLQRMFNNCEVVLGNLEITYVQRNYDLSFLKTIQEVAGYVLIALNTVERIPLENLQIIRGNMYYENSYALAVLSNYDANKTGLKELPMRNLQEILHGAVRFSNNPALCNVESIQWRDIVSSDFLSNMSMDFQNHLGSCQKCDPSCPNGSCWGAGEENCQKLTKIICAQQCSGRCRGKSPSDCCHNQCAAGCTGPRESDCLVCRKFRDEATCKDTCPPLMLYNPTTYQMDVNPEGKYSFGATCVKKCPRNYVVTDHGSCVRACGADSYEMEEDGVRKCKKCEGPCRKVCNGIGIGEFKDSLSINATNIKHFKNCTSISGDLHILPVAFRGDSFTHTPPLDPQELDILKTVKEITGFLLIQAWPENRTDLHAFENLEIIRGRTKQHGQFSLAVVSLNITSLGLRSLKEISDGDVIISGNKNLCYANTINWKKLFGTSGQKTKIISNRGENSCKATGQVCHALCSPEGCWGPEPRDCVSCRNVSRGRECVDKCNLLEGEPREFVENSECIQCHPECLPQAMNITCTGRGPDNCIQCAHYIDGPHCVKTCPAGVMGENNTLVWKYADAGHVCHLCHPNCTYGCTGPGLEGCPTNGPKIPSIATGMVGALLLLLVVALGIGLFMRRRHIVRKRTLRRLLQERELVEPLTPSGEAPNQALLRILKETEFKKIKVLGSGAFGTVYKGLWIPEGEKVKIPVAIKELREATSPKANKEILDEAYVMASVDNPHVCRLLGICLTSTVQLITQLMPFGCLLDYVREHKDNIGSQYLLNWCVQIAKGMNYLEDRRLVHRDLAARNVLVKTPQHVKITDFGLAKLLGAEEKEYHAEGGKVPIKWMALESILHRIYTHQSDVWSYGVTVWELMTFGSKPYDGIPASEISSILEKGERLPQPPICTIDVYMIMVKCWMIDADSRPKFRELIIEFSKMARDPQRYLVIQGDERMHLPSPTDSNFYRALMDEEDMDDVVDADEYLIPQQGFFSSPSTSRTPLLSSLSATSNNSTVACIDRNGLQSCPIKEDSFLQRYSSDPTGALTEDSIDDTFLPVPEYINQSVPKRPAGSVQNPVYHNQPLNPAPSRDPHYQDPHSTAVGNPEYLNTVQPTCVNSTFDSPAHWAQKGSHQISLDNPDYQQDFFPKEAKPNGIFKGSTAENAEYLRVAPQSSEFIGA
Sequence of Left-right determination factor 2 (Homo sapiens) (O00292 whole entry, looked up): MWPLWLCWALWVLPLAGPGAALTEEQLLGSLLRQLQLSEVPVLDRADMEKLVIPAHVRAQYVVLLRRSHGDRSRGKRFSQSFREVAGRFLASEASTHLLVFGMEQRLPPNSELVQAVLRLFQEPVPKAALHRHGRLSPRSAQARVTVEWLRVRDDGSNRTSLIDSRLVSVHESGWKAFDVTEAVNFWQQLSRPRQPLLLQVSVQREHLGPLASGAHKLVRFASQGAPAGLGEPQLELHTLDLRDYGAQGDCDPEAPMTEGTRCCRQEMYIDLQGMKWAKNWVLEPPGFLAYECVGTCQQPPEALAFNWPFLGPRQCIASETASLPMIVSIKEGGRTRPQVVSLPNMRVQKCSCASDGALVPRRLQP
Sequence of Torsin-1A-interacting protein 1 (Homo sapiens) (Q5JTV8 whole entry, looked up): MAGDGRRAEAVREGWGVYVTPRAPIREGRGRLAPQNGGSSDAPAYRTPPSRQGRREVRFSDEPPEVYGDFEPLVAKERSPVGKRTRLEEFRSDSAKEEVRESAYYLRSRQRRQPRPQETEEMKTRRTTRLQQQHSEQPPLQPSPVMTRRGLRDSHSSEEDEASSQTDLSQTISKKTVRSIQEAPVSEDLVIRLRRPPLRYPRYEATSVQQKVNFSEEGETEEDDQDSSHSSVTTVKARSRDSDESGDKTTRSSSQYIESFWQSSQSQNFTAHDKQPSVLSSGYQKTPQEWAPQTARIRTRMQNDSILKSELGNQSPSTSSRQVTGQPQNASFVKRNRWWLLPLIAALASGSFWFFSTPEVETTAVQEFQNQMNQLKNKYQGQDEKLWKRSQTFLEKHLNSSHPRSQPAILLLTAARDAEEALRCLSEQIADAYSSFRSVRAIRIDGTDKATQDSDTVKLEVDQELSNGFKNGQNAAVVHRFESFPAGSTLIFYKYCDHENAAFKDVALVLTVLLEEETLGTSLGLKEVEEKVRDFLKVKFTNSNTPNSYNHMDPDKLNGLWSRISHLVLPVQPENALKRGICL
Sequence of Follistatin-related protein 3 (Homo sapiens) (O95633 whole entry, looked up): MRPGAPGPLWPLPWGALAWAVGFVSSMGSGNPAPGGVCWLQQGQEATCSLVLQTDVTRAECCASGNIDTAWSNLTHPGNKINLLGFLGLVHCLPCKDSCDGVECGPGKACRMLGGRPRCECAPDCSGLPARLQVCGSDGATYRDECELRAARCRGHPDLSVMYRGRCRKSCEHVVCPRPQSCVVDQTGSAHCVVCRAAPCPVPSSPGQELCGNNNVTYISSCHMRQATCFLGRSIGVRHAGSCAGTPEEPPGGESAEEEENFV
Sequence of Fibroblast growth factor 10 (Homo sapiens) (O15520 whole entry, looked up): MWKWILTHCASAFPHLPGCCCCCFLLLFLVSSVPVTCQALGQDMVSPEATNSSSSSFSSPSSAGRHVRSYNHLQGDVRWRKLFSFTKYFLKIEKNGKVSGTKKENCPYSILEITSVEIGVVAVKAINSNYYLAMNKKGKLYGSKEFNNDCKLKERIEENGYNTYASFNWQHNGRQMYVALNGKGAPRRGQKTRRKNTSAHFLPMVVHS
Sequence of Dickkopf-related protein 1 (Homo sapiens) (O94907 whole entry, looked up): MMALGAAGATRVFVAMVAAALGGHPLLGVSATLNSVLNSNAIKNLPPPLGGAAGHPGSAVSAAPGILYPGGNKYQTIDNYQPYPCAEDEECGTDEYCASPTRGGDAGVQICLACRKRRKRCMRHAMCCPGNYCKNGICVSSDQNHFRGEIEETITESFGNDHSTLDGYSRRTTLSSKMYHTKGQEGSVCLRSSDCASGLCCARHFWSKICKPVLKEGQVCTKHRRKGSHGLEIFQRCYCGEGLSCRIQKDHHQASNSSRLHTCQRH

`C=CCC(OC(C)=O)[C@@H]1[C@@H](N(Cc2ccc(-c3ccccc3)cc2)C(=O)Cc2ccc(OC)cc2)c2cc(OCCCO)ccc2N1C(=O)Cc1ccc2ccccc2c1` (stereo not given in full): the composite z-score in test [1] is -0.324; in test [2] it was -0.0834; in [3], 0.308; in test [5] it was -0.437; in [6] it was -0.299; in [7], -0.163. Besides, the composite z-score in test [8] was -0.0274; in [9] it was -0.0237; in test [10] it was 1.06; in [11] it was -0.285; in [13] it was -0.305; in [14], -0.247. Besides, the composite z-score was 0.831 in [15]; -0.0297 in test [16]; -0.0769 in test [17]; -0.366 in test [18]; -0.172 in [19]; 0.87 in test [20]. Moreover, the z-score is 0.247 (inactive) in test [4] and -1.14 in [12].
For `O=C(NCCO)C1=C[C@H](Oc2ccccc2I)[C@@H](O)[C@H](N(Cc2ccco2)C(=O)Cc2ccccc2)C1`, the composite z-score is -0.012 in [1]; -0.223 in test [2]; -0.453 in test [3]; 0.556 in test [5]; 0.349 in test [6]; 0.508 in [7]. For the same compound, the composite z-score is 0.468 in test [8]; 0.431 in test [9]; 0.497 in test [10]; -0.0509 in test [11]; 0.51 in [13]; -0.0916 in test [14]. The composite z-score in test [15] is -0.671; in test [16] it was 0.0057; in test [17] it was -0.209; in [18] it was 0.0129; in test [19], 0.591; in test [20], -0.0333. The z-score is -0.0906 (inactive) in test [4] and 0.807 in test [12].
In the case of `C=CCNC(=O)[C@@H]1[C@H]2C(=O)O[C@H](c3ccccc3)[C@H](c3ccccc3)N2[C@H](c2ccc(O)cc2)[C@@]12C(=O)Nc1ccc(C#CCNC(N)=O)cc12`, the composite z-score is 0.213 in test [1]; -0.3 in test [2]; 0.778 in test [3]; 0.0464 in test [5]; -0.489 in [6]; -0.219 in [7]. Further, the composite z-score is -0.164 in test [8]; -0.732 in [9]; -0.0122 in [10]; 1.28 in test [11]; -1.09 in test [13]; -0.0555 in [14]. The composite z-score was -0.28 in test [15]; -0.124 in test [16]; 0.157 in test [17]; -0.125 in test [18]; 1.4 in test [19]; -0.234 in test [20]. In addition, the z-score in [4] was 0.788 (inactive); in [12] it was -0.365.
`CC(=O)NCCCC[C@@H]1NC(=O)[C@H]2C[C@@H](C(=O)NCCCCCCNC(=O)CS)[C@@H](c3ccc(O)cc3)N2C1=O`: the composite z-score in test [1] was 0.629; in test [2] it was -0.0749; in [3], 0.986; in test [5], 0.0258; in test [6], 0.0703; in test [7], -0.728. Moreover, the composite z-score was -0.961 in test [8]; -0.788 in test [9]; -1.11 in test [10]; 1.06 in [11]; -0.747 in [13]; 0.362 in test [14]. Further, the composite z-score in [15] is -0.295; in test [16], -0.124; in test [17], 0.131; in [18] it was 0.0933; in [19], 0.284; in [20] it was 1.33. In addition, the z-score was -0.401 (inactive) in test [4] and -0.532 in [12].
Turning to `COC(=O)[C@@]1(Cc2ccc(OC)cc2)[C@H]2c3cc(C(=O)N(C)C)n(CCc4ccccn4)c3C[C@H]2CN1C(=O)c1ccccc1`, the composite z-score is 0.566 in test [1]; 1.62 in [2]; 1.41 in test [3]; 0.286 in test [5]; -0.133 in test [6]; -0.011 in test [7]. Moreover, the composite z-score was 0.0285 in test [8]; -0.586 in [9]; 0.937 in test [10]; 0.263 in [11]; -0.288 in test [13]; 0.993 in test [14]. Moreover, the composite z-score in test [15] was found to be 0.93; in test [16] it was 0.675; in test [17] it was 1.31; in test [18] it was 0.854; in test [19], 1.01; in test [20] it was 0.248. Also, the z-score was 0.317 (inactive) in test [4] and -0.845 in [12].

The record behind these values is PubChem BioAssay.
